Measured values from PubChem BioAssay (Tox21).
Several values for one entry are separate records, joined by “and”; a condition that tells them apart may be missing. Identical values can stand only once. Inconclusive results are not listed. Activity calls are given as the source filed them. Unless noted, calls follow the shape of the dose curve; as a rule, active = well fitted curve in the direction sought with a large enough effect in the repeat runs; inconclusive = weak or mixed curves; inactive = no such curve, though single readings can be large; an effect the other way counts as inactive or inconclusive.

Experiments:
[1] = biological target: Luciferin 4-monooxygenase (Photinus pyralis) (UniProt P08659); test: qHTS assay to identify small molecule inhibitors of firefly luciferase (AID 1224835); also: nearly all actives have a fitted effect of over 25% in size; also: potency is read from the fitted curve at half-maximal effect
Luciferin 4-monooxygenase (Photinus pyralis), sequence (P08659 whole entry, looked up): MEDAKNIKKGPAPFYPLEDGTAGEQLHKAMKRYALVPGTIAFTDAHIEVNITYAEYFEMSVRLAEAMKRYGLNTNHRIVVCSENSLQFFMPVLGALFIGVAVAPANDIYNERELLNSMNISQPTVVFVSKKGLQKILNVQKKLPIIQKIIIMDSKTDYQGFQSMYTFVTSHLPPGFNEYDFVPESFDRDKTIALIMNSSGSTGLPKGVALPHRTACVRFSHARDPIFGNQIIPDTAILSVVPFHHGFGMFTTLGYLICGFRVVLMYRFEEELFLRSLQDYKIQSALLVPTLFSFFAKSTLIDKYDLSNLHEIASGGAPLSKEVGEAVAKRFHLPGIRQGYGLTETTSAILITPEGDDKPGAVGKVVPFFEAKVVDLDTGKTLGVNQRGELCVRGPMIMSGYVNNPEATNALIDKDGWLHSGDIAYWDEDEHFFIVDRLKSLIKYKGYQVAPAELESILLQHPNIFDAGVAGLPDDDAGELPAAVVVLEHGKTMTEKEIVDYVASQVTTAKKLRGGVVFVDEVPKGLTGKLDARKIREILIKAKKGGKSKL
Method in brief: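 Inhibition of purified Photinus luciferase is measured by luminescence. Substrate levels (D-luciferin, ATP) sit at their KM values. Each compound is tested in a concentration series.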

[2] = qHTS assay to identify small molecule agonists of the constitutive androstane receptor (CAR) signaling pathway - cell viability counter screen (AID 1224836); also: nearly all actives have a fitted effect of over 45% in size; also: potency is read from the fitted curve at half-maximal effect
Method in brief: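 HepG2-CYP2B6-hCAR, 2500 cells/well, 4 h pre-incubation; cpd 15 conc + PK11195 0.75 uM final; 23 h, 37 C/5% CO2; CellTiter-Fluor, fluorescence.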

[3] = qHTS assay to identify small molecule antagonists of the constitutive androstane receptor (CAR) signaling pathway - cell viability counter screen (AID 1224837); also: nearly all actives have a fitted effect of over 45% in size; also: potency is read from the fitted curve at half-maximal effect
Method in brief: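 Using CellTiter-Fluor, viability is scored in HepG2 cells stably carrying hCAR and a 2.2kb CYP2B6 reporter after 23 hr compound exposure across 15 concentrations, with CITCO present at 50 nM.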

[4] = qHTS assay to identify small molecule antagonists of the estrogen related receptor signaling pathway with the pleiotropic PPARgamma coactivator (PGC) from Tox21 10K library - cell viability counter screen (AID 1224840; active = well fitted cell-killing curve with a large enough effect in the repeat runs, not every such curve was filed as active; also: nearly all actives have a fitted effect of over 40% in size; also: potency is read from the fitted curve at half-maximal effect)
Method in brief: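 Here the PGC/ERR cells serve as a cytotoxicity control: they are exposed to compounds for 17.5 hours at 37 C, and live-cell signal is quantified using CellTiter-Fluor fluorescence.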

[5] = qHTS assay to identify small molecule antagonists of the estrogen related receptor signaling pathway with the pleiotropic PPARgamma coactivator (PGC) from Tox21 10K library (AID 1224841; call rule not given here; also: actives are mostly falling curves and most rising ones were filed inactive; nearly all actives have a fitted effect of over 50% in size; also: potency is read from the fitted curve at half-maximal effect)
Method in brief: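 Each well held 2,000 PGC/ERR cells, pre-incubated six hours (37 C, 5% CO2). Test substances in DMSO were added by pin tool and left for 18 h at 37 C before luciferase detection by One-Glo.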

[6] = qHTS assay to identify small molecule agonists of the estrogen related receptor signaling pathway with the pleiotropic PPARgamma coactivator (PGC) from Tox21 10K library (AID 1224842); also: nearly all actives have a fitted effect of over 15% in size
Method in brief: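 Luminescence from One-Glo (30 min, room temperature) measured after PGC/ERR cells had 18 h at 37 C with pinned compound (23 nL in DMSO). Cells had been seeded at 2,000 per well and pre-incubated 6 h.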

[7] = biological target: Thyrotropin receptor (Homo sapiens) (UniProt P16473); test: qHTS assay to identify small molecule agonists of the thyroid stimulating hormone receptor (TSHR) signaling pathway (AID 1224843; calls by dose curve; also: nearly all actives have a fitted effect of over 45% in size)
Thyrotropin receptor (Homo sapiens), sequence (P16473 whole entry, looked up): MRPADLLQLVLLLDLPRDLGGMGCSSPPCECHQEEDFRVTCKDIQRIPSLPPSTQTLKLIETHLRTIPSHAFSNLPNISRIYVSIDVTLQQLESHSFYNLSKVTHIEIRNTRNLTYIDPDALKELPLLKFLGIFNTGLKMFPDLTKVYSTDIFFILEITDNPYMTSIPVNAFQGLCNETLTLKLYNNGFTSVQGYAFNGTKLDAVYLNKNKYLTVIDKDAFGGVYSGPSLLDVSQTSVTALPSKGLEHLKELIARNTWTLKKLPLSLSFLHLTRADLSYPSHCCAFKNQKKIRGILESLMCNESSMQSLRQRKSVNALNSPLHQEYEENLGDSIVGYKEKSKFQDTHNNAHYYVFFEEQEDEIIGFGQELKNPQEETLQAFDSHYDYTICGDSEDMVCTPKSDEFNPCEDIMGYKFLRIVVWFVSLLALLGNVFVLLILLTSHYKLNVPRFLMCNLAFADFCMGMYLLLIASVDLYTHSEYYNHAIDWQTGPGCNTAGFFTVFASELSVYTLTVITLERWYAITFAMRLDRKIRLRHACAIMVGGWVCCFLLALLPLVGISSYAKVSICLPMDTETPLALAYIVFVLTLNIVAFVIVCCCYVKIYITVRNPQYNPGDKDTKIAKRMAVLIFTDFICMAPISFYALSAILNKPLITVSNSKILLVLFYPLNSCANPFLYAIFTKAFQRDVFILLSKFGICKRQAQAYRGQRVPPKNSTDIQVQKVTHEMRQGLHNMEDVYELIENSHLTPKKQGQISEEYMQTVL
Method in brief: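 HEK293 cells stably bearing the thyrotropin receptor were plated at 800 cells/well and challenged with compound (30 min, RT). Accumulated cAMP was quantified via cAMP-d2 competing for cryptate-tagged antibody.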

[8] = qHTS assay to identify small molecule agonists of the hypoxia (HIF-1) signaling pathway - cell viability counter screen (AID 1224844; calls by dose curve; also: nearly all actives have a fitted effect of over 50% in size; also: potency is read from the fitted curve at half-maximal effect)
Method in brief: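 Multiplexed with the HRE beta-lactamase assay, this viability read used CellTiter-Glo luminescence (30 min, RT) on HRE-bla ME-180 cells treated 17 hrs with compounds in 0.5% dialyzed FBS medium.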

[9] = qHTS assay to identify small molecule agonists of H2AX (AID 1224845; active = well fitted activation curve with a large enough effect in the signal ratio in the repeat runs, not every such curve was filed as active; the % refers to the signal ratio)
Method in brief: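 Phospho-H2AX Ser139 measured by HTRF (ex 320 nm; em 665 and 620 nm) after 24 hr antibody incubation. Compounds, 15 concentrations, 0.76% DMSO, were applied to CHO-K1 cells for 3hr at 37C before lysis.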

[10] = qHTS assay to identify small molecule agonists of the hypoxia (HIF-1) signaling pathway (AID 1224846; active = well fitted activation curve with a large enough effect in the signal ratio in the repeat runs, not every such curve was filed as active; the % refers to the signal ratio)
Method in brief: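 Hypoxia-pathway activation was scored as increased beta-lactamase from an HRE-controlled reporter in ME-180 cells; plated at 2,000 cells per well with 0.5% dialyzed FBS, they were exposed 17 hrs to compounds and then given CCF4-AM.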

[11] = qHTS assay to identify small molecule agonists of H2AX - cell viability counter screen (AID 1224847; calls by dose curve;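 also: wild-type CHO-K1 cells; top concentration of the series differs between compounds; nearly all actives have a fitted effect of over 30% in size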)
Method in brief: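 Cells plated first: CHO-K1, 1000 per well in 10% FBS medium, incubated overnight at 37C. Then 15-point compound titration added (final DMSO 0.76%) for 3 hr. Finally CellTiter-Glo added and luminescence read.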

[12] = qHTS assay to identify small molecule antagonists of the estrogen related receptor (ERR) signaling pathway from Tox21 library (AID 1224848); also: nearly all actives have a fitted effect of over 50% in size; also: potency is read from the fitted curve at half-maximal effect
Method in brief: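 Reading was by luminescence 30 min after ONE-Glo addition. Before that, ERR cells at 2,000 per well had rested 6 h at 37 C/5% CO2 and then received pin-tooled compounds in DMSO for 18 h at 37 C.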

[13] = qHTS assay to identify small molecule agonists of the estrogen related receptor (ERR) signaling pathway from Tox21 library (AID 1224849; calls by dose curve; also: nearly all actives have a fitted effect of over 15% in size); details: ERR reporter cell line, ONE-Glo luciferase, 18 h
Method in brief: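 Six hours post-seeding at 37 C/5% CO2, ERR cells receive DMSO-solubilised compounds; after 18 h at 37 C, ONE-Glo reagent is applied and luminescence recorded.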

[14] = qHTS RealTime-Glo MT Cell Viability Assay in HepG2 cells - 24 hour (AID 1224867); also: nearly all actives have a fitted effect of over 50% in size; also: potency is read from the fitted curve at half-maximal effect
Method in brief: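 Cell number in HepG2 cultures estimated from NanoLuc luminescence generated by metabolic reduction of a prosubstrate by living cells. The homogeneous, nonlytic format allowed repeated reads at 0, 8, 16, 24, 32 and 40 h of compound exposure.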

[15] = A CellTox Green Cytotoxicity Assay to monitor cytotoxicity in HEK293 cells - 0 hour (AID 1224869); also: nearly all actives have a fitted effect of over 50% in size
Method in brief: (§1)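 Seeding of HEK293 cells together with cytotoxicity dye preceded a 5 h incubation at 37 C/5% CO2. Test compounds in DMSO were then added and fluorescence monitored across 40 h.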

[16] = qHTS RealTime-Glo MT Cell Viability Assay in HepG2 cells - 40 hour (AID 1224870); also: nearly all actives have a fitted effect of over 50% in size; also: potency is read from the fitted curve at half-maximal effect
Method in brief: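 Real-time viability: cells seeded at 600 per well together with NanoLuc and cell-permeant prosubstrate, compounds added after 5 h incubation. Luminescence tracked at 0, 8, 16, 24, 32 and 40 h of exposure.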

[17] = A CellTox Green Cytotoxicity Assay to monitor cytotoxicity in HEK293 cells - 40 hour (AID 1224871); also: nearly all actives have a fitted effect of over 45% in size; also: potency is read from the fitted curve at half-maximal effect
Method in brief: as §1

[18] = biological target: Nuclear receptor subfamily 1 group I member 3 (Homo sapiens) (UniProt Q14994); test: qHTS assay to identify small molecule agonists of the constitutive androstane receptor (CAR) signaling pathway (AID 1224839);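 also: HepG2 cells stably carrying human CAR and a CYP2B6 luciferase reporter; nearly all actives have a fitted effect of over 15% in size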
Nuclear receptor subfamily 1 group I member 3 (Homo sapiens), sequence (Q14994 whole entry, looked up): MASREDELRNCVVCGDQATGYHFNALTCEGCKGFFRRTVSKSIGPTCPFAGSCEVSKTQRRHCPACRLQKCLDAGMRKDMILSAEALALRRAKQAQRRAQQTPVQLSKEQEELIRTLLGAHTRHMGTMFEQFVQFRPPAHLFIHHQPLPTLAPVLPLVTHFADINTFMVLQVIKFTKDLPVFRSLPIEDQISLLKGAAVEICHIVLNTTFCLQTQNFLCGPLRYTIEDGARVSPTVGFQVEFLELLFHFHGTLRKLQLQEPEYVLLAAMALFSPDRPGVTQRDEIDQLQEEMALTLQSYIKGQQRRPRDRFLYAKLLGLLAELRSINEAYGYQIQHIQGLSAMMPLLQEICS
Method in brief: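 HepG2-CYP2B6-hCAR cells, 2500/well, 4 h pre-incubation; compounds 15 conc.; PK11195 0.75 uM final; 24 h, 37 C/5% CO2; ONE-Glo luciferase read.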

[19] = qHTS RealTime-Glo MT Cell Viability Assay in HEK293 cells - 32 hour (AID 1224868); also: nearly all actives have a fitted effect of over 50% in size; also: potency is read from the fitted curve at half-maximal effect
Method in brief: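 Homogeneous bioluminescent viability format in HEK293 cells (600 cells/well). Following 5 h at 37 C/5% CO2, 23 nL compound was pintooled; the signal was measured repeatedly during 40 h incubation.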

[20] = biological target: Nuclear receptor subfamily 1 group I member 3 (Homo sapiens) (UniProt Q14994); test: qHTS assay to identify small molecule antagonists of the constitutive androstane receptor (CAR) signaling pathway (AID 1224838);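 also: HepG2 cells stably expressing hCAR with CYP2B6 luciferase reporter stimulated by CITCO; nearly all actives have a fitted effect of over 40% in size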
Method in brief: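 Reporter luminescence was quantified after 24 h exposure of hCAR/CYP2B6-2.2kb double-stable HepG2 cells to compounds at 15 concentrations in the presence of 50 nM CITCO final.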
% is scaled to controls: 0 for no effect and ±100 for the full control effect.

Cc1cccc(C(=O)O)c1O
inactive: Potency [1] | Potency [2] | Potency [3] | Potency [4] | Potency [5] | Potency [6] | Potency [7] | Potency [8] | Potency [9] | Potency [10] | Potency [11] | Potency [12] | activity change, positive = activation ([13]; at 42.5 µM (top of the series)) 0.112% | Potency [14] | Potency [15] | Potency [16] | Potency [17]

S=c1nccc[nH]1
inactive: Potency [1] | Potency [2] | Potency [3] | Potency [18] | Potency [4] | Potency [5] | Potency [6] | Potency [8] | Potency [9] | Potency [10] | Potency [11] | Potency [12] | activity change, positive = activation ([13]; at 92.4 µM (top of the series)) -6.52% | Potency [14] | Potency [15] | Potency [16] | Potency [17]

C#C[C@]1(OC(C)=O)CC[C@H]2[C@@H]3CCC4=C[C@@H](OC(C)=O)CC[C@@H]4[C@H]3CC[C@@]21C
inactive: Potency [1] | Potency [2] | Potency [3] | Potency [18] | Potency [4] | Potency [6] | Potency [7] | Potency [8] | Potency [10] | activity change, positive = activation ([13]; at 42.5 µM (top of the series)) -53.5% | Potency [14] | Potency [15] | Potency [16]
active: Potency [5] 21.1 µM | Potency [12] 23.7 µM | Potency [19] 21.3 µM

Nc1nc2c(ncn2COCCO)c(=O)[nH]1
inactive: Potency [1] | Potency [2] | Potency [3] | Potency [4] | Potency [5] | Potency [6] | Potency [7] | Potency [8] | Potency [10] | Potency [11] | Potency [12] | activity change, positive = activation ([13]; at 42.5 µM (top of the series)) -1.87% | Potency [14] | Potency [19] | Potency [15] | Potency [16] | Potency [17]

Oc1ccccc1O
active: Potency [19] 39.4 µM and 21.9 µM
inactive: Potency [1] | Potency [2] | Potency [3] | Potency [20] | Potency [7] | Potency [11] | Potency [14] | Potency [15] | Potency [16] | Potency [17]

COC(=O)c1ccccc1C
inactive: Potency [1] | Potency [2] | Potency [3] | Potency [4] | Potency [5] | Potency [7] | Potency [8] | Potency [9] | Potency [10] | Potency [11] | Potency [12] | activity change, positive = activation ([13]; at 92.4 µM (top of the series)) 3.57% | Potency [14] | Potency [19] | Potency [15] | Potency [16] | Potency [17]

CCN(CC)C(=O)c1cc(S(=O)(=O)Cc2ccccc2)c(N2CCC(c3ccccc3)CC2)cc1N(CC)CCN(C)C
inactive: Potency [1] | Potency [18] | Potency [10] | activity change, positive = activation ([13]; at 42.5 µM (top of the series)) -79.2% | Potency [15]
active: Potency [2] 21.4 µM | Potency [3] 24.1 µM | Potency [4] 21.4 µM | Potency [8] 10.8 µM | Potency [12] 21.4 µM | Potency [14] 17.2 µM | Potency [19] 8.61 µM | Potency [16] 13.6 µM | Potency [17] 17.2 µM

CC(C)(C)C1CCC(=O)CC1
inactive: Potency [1] | Potency [2] | Potency [3] | Potency [4] | Potency [5] | Potency [7] | Potency [8] | Potency [9] | Potency [10] | Potency [11] | Potency [12] | activity change, positive = activation ([13]; at 92.4 µM (top of the series)) -0.544% | Potency [14] | Potency [19] | Potency [15] | Potency [16] | Potency [17]

CN(C)Cc1cc(C(C)(C)C)c(O)c(C(C)(C)C)c1
inactive: Potency [1] | Potency [2] | Potency [3] | Potency [4] | Potency [6] | Potency [8] | Potency [9] | Potency [10] | activity change, positive = activation ([13]; at 92.4 µM (top of the series)) -28.5% | Potency [14] | Potency [19] | Potency [15] | Potency [16] | Potency [17]

CCCCC(CC)CN1CN(CC(CC)CCCC)CC(C)(N)C1 (configuration not stated)
active: Potency [14] 16.9 µM | Potency [16] 21.3 µM | Potency [17] 10.7 µM
inactive: Potency [1] | Potency [2] | Potency [3] | Potency [4] | Potency [5] | Potency [6] | activity change, positive = activation ([13]; at 42.5 µM (top of the series)) -16.4% | Potency [15]

OC[C@H]1O[C@H](O[C@H]2O[C@H](CO)[C@@H](O)[C@H](O)[C@H]2O)[C@H](O)[C@@H](O)[C@@H]1O
inactive: Potency [1] | Potency [2] | Potency [3] | Potency [4] | Potency [5] | Potency [6] | Potency [7] | Potency [8] | Potency [9] | Potency [10] | Potency [11] | Potency [12] | activity change, positive = activation ([13]; at 92.4 µM (top of the series)) 8.53% | Potency [14] | Potency [19] | Potency [15] | Potency [16] | Potency [17]

Cc1c(C)c2c(c(C)c1OC(=O)c1cccnc1)CC[C@@](C)(CCC[C@H](C)CCC[C@H](C)CCCC(C)C)O2
inactive: Potency [1] | Potency [2] | Potency [3] | Potency [4] | Potency [5] | Potency [6] | Potency [7] | Potency [8] | Potency [9] | Potency [10] | Potency [11] | Potency [12] | activity change, positive = activation ([13]; at 42.5 µM (top of the series)) 3.86% | Potency [14] | Potency [19] | Potency [15] | Potency [16] | Potency [17]

Nc1nc(-c2ccccc2)cs1
inactive: Potency [2] | Potency [3] | Potency [4] | Potency [6] | Potency [7] | Potency [8] | Potency [9] | Potency [10] | Potency [11] | Potency [12] | Potency [14] | Potency [19] | Potency [15] | Potency [16] | Potency [17]
active: Potency [1] 31.6 µM | activity change, positive = activation ([13]; at 92.4 µM (top of the series)) 41.7%

Cc1c(N)cccc1C(F)(F)F
inactive: Potency [1] | Potency [2] | Potency [3] | Potency [4] | Potency [5] | Potency [6] | Potency [7] | Potency [8] | Potency [9] | Potency [10] | Potency [11] | Potency [12] | activity change, positive = activation ([13]; at 42.5 µM (top of the series)) 6.86% | Potency [14] | Potency [19] | Potency [15] | Potency [16] | Potency [17]
